Experiment [1] in a line: NCI Yeast Anticancer Drug Screen. Data for the rad50 strain (AID 155).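 Further: 0% = growth of vehicle-only cultures of the same strain.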 Particulars: S. cerevisiae rad50 strain growth inhibition, stronger effect = higher value. In short, it runs like this:
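Genetically altered yeast (DNA repair pathway); compound treatment; growth inhibition vs vehicle ctrl.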

Experiment [2] is described as follows: NCI Yeast Anticancer Drug Screen. Data for the mec2-1 strain (AID 157). Conditions: S. cerevisiae mec2-1 strain, stronger effect = higher value. The method in brief: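 mec2-1 yeast strain, carrying an alteration in DNA damage repair or cell cycle control, was exposed to compounds; growth inhibition was measured relative to vehicle-treated controls.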
The nature of experiment [3]: NCI Yeast Anticancer Drug Screen. Data for the sgs1 mgt1 strain (AID 161).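 Further: 0% = growth of cultures given vehicle only.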 Particulars: S. cerevisiae sgs1 mgt1 strain, stronger effect = higher value. The method in brief:
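Growth of a repair-deficient yeast mutant was monitored after compound treatment and expressed as inhibition relative to vehicle-treated cultures.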

Experiment [4] is described as follows: NCI Yeast Anticancer Drug Screen. Data for the cln2 rad14 strain (AID 165).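 Further: 0% = growth equal to vehicle treated cultures.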 Particulars: S. cerevisiae cln2 rad14 strain, stronger effect = higher value. In short, it runs like this: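 Yeast carrying cln2 and rad14 alterations (cell cycle control and DNA damage repair) were exposed to compounds. Growth inhibition was measured against vehicle-treated controls.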
Experiment [5] can be described thus: NCI Yeast Anticancer Drug Screen. Data for the bub3 strain (AID 167). Particulars: S. cerevisiae bub3 mutant strain, stronger effect = higher value. In short, it runs like this: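 Yeast carrying a defined mutation is treated with each compound, and growth is compared with that of vehicle-exposed cells to give inhibition.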
A short description of experiment [6]: NCI Yeast Anticancer Drug Screen. Data for the mlh1 rad18 strain (AID 175). Particulars: S. cerevisiae mlh1 rad18 strain growth inhibition, stronger effect = higher value. The method in brief:
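Growth inhibition of the yeast strain was measured after compound exposure and expressed relative to vehicle-treated controls. The strain carries defined defects in DNA damage repair.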

Where [7] appears, read: at 5.0 µM (retest, dose inferred, filed as 0.5).
The mark [8] stands for this setting: at 50.0 µM (retest, dose inferred, filed as 5.0).

The panel holds about 79,000 compounds, 15% with a hit somewhere; the sample as a whole holds those more often. A number with no mark means an inactive call. The source made the active and inactive calls. No stated cut-off is given here; in the data, active means growth inhibition above about 70%; inactive means the rest.

As for `Nc1ccccc1CC(c1c[nH]c2ccccc12)c1c[nH]c2ccccc12`, the growth inhibition in experiment [1] (setting [7]) is 4%; in experiment [1] (setting [8]) it was 7%; in experiment [1] (at 50.0 µM), 94% (active); in experiment [2] (setting [7]) it was 1%; in experiment [2] (setting [8]) it was 17%; in experiment [2] (at 50.0 µM), 95% (active). Moreover, the growth inhibition in experiment [3] (setting [7]) was 1%; in experiment [3] (setting [8]) it was 10%; in experiment [3] (at 50.0 µM) it was 94.4% (active); in experiment [4] (setting [7]), 93% (active); in experiment [4] (setting [8]), -7%; in experiment [4] (at 50.0 µM), 90.5% (active). The growth inhibition in experiment [5] (setting [7]) was 2%; in experiment [5] (setting [8]), 26%; in experiment [5] (at 50.0 µM), 93% (active); in experiment [6] (setting [7]) it was 4%; in experiment [6] (setting [8]), 27%; in experiment [6] (at 50.0 µM), 93.8% (active).
Turning to `COc1ccc(CN2CCCN(Cc3ccc(OC)cc3OC)C2c2cccc([N+](=O)[O-])c2O)c(OC)c1`, the growth inhibition in experiment [1] (setting [7]) was 16%; in experiment [1] (setting [8]), 61%; in experiment [1] (at 50.0 µM) it was 70.8% (active); in experiment [2] (setting [7]), 11%; in experiment [2] (setting [8]), 29%; in experiment [2] (at 50.0 µM) it was 29.8%. Moreover, the growth inhibition in experiment [3] (setting [7]) is 8%; in experiment [3] (setting [8]), 20%; in experiment [3] (at 50.0 µM) it was 77.5% (active); in experiment [4] (setting [7]), 5%; in experiment [4] (setting [8]) it was 27%; in experiment [4] (at 50.0 µM), 54.1%. The growth inhibition was -5% in experiment [5] (setting [7]); 31% in experiment [5] (setting [8]); 7.65% in experiment [5] (at 50.0 µM); 16% in experiment [6] (setting [7]); 70% (active) in experiment [6] (setting [8]); 51.4% in experiment [6] (at 50.0 µM).
Take `COc1ccc(N2CCN(CC(O)COc3cc4c(c5c3CCCC5)CCCC4)CC2)cc1` (configuration not stated): the growth inhibition in experiment [1] (setting [7]) is 15%; in experiment [1] (setting [8]), 98% (active); in experiment [1] (at 50.0 µM) it was 45.4%; in experiment [2] (setting [7]) it was 17%; in experiment [2] (setting [8]) it was 98% (active); in experiment [2] (at 50.0 µM) it was 99% (active). For the same compound, the growth inhibition in experiment [3] (setting [7]) was 22%; in experiment [3] (setting [8]), 97% (active); in experiment [3] (at 50.0 µM) it was 54.7%; in experiment [4] (setting [7]) it was 6%; in experiment [4] (setting [8]) it was 98% (active); in experiment [4] (at 50.0 µM), 84.2% (active). Moreover, the growth inhibition was 13% in experiment [5] (setting [7]); 97% (active) in experiment [5] (setting [8]); 92% (active) in experiment [5] (at 50.0 µM); 9% in experiment [6] (setting [7]); 96% (active) in experiment [6] (setting [8]); 77.6% (active) in experiment [6] (at 50.0 µM).
As for `O=[N+]([O-])/C=C/c1cc2c(ccc3ccccc32)[nH]1`, the growth inhibition was 61% in experiment [1] (setting [7]); 98% (active) in experiment [1] (setting [8]); 82.7% (active) in experiment [1] (at 50.0 µM); 94% (active) in experiment [2] (setting [7]); 95% (active) in experiment [2] (setting [8]); 92.2% (active) in experiment [2] (at 50.0 µM). The growth inhibition was 88% (active) in experiment [3] (setting [7]); 98% (active) in experiment [3] (setting [8]); 94.5% (active) in experiment [3] (at 50.0 µM); 37% in experiment [4] (setting [7]); 92% (active) in experiment [4] (setting [8]); 93.3% (active) in experiment [4] (at 50.0 µM). Moreover, the growth inhibition in experiment [5] (setting [7]) is 96% (active); in experiment [5] (setting [8]), 98% (active); in experiment [5] (at 50.0 µM) it was 90.7% (active); in experiment [6] (setting [7]), 87% (active); in experiment [6] (setting [8]), 97% (active); in experiment [6] (at 50.0 µM), 89% (active).
Take `CC(=O)OC1=CC2=CCC3C(CCC4(C)C(C(C)=O)CCC34)C2(C)CC1` (configuration not stated): the growth inhibition in experiment [1] (setting [7]) is -12%; in experiment [1] (setting [8]), 0%; in experiment [1] (at 50.0 µM), -5.65%; in experiment [2] (setting [7]), -6%; in experiment [2] (setting [8]), 7%; in experiment [2] (at 50.0 µM), 10.9%. The growth inhibition in experiment [3] (setting [7]) is -6%; in experiment [3] (setting [8]), 8%; in experiment [3] (at 50.0 µM), 7.35%; in experiment [4] (setting [7]), -6%; in experiment [4] (setting [8]) it was -13%; in experiment [4] (at 50.0 µM), 39.8%. In addition, the growth inhibition in experiment [5] (setting [7]) was -11%; in experiment [5] (setting [8]), -14%; in experiment [5] (at 50.0 µM), -1.15%; in experiment [6] (setting [7]) it was -4%; in experiment [6] (setting [8]), -11%; in experiment [6] (at 50.0 µM), 11.3%.
With `Cn1c2c(c3ccccc31)CCN(CCN1CCN(c3ccccc3)CC1)C2=O`, the growth inhibition in experiment [1] (setting [7]) was 30%; in experiment [1] (setting [8]) it was 31%; in experiment [1] (at 50.0 µM) it was 71.9% (active); in experiment [2] (setting [7]), 21%; in experiment [2] (setting [8]) it was 29%; in experiment [2] (at 50.0 µM), 43%. Also, the growth inhibition in experiment [3] (setting [7]) is 28%; in experiment [3] (setting [8]) it was 37%; in experiment [3] (at 50.0 µM), 79% (active); in experiment [4] (setting [7]), 26%; in experiment [4] (setting [8]), 24%; in experiment [4] (at 50.0 µM), 60.6%. In addition, the growth inhibition in experiment [5] (setting [7]) is 32%; in experiment [5] (setting [8]) it was 43%; in experiment [5] (at 50.0 µM) it was 67.5%; in experiment [6] (setting [7]) it was 32%; in experiment [6] (setting [8]) it was 35%; in experiment [6] (at 50.0 µM), 59.8%.
In the case of `Nc1ccc(S(=O)(=O)C23CC4CC(CC(C4)C2)C3)cc1`, the growth inhibition was -2% in experiment [1] (setting [7]); 96% (active) in experiment [1] (setting [8]); 97.9% (active) in experiment [1] (at 50.0 µM); -16% in experiment [2] (setting [7]); 98% (active) in experiment [2] (setting [8]); 98.8% (active) in experiment [2] (at 50.0 µM). Moreover, the growth inhibition in experiment [3] (setting [7]) is -3%; in experiment [3] (setting [8]), 98% (active); in experiment [3] (at 50.0 µM), 97.7% (active); in experiment [4] (setting [7]), 1%; in experiment [4] (setting [8]) it was 93% (active); in experiment [4] (at 50.0 µM), 93.5% (active). The growth inhibition in experiment [5] (setting [7]) is 64%; in experiment [5] (setting [8]), 98% (active); in experiment [5] (at 50.0 µM) it was 95.8% (active); in experiment [6] (setting [7]), 13%; in experiment [6] (setting [8]), 98% (active); in experiment [6] (at 50.0 µM), 97.5% (active).
Consider `CN(C)CCC[Si]1(C)c2ccccc2CCc2ccccc21`, for which the growth inhibition was -6% in experiment [1] (setting [7]); 16% in experiment [1] (setting [8]); 82.8% (active) in experiment [1] (at 50.0 µM); -5% in experiment [2] (setting [7]); 15% in experiment [2] (setting [8]); 40% in experiment [2] (at 50.0 µM). In addition, the growth inhibition in experiment [3] (setting [7]) was -5%; in experiment [3] (setting [8]), 17%; in experiment [3] (at 50.0 µM), 57.4%; in experiment [4] (setting [7]), -2%; in experiment [4] (setting [8]), -5%; in experiment [4] (at 50.0 µM), 19.9%. Further, the growth inhibition in experiment [5] (setting [7]) was -8%; in experiment [5] (setting [8]) it was 6%; in experiment [5] (at 50.0 µM), 71.3% (active); in experiment [6] (setting [7]) it was -3%; in experiment [6] (setting [8]), 26%; in experiment [6] (at 50.0 µM) it was 78.8% (active).
For `O=C1C(N2CCOCC2)=C(Cl)C(=O)c2ncccc21`, the growth inhibition is 66% in experiment [1] (setting [7]); 95% (active) in experiment [1] (setting [8]); 83.8% (active) in experiment [1] (at 50.0 µM); 30% in experiment [2] (setting [7]); 97% (active) in experiment [2] (setting [8]); 83.8% (active) in experiment [2] (at 50.0 µM). Also, the growth inhibition in experiment [3] (setting [7]) is 35%; in experiment [3] (setting [8]), 96% (active); in experiment [3] (at 50.0 µM), 89.8% (active); in experiment [4] (setting [7]), 13%; in experiment [4] (setting [8]), 92% (active); in experiment [4] (at 50.0 µM) it was 89% (active). Also, the growth inhibition was 31% in experiment [5] (setting [7]); 97% (active) in experiment [5] (setting [8]); 89.7% (active) in experiment [5] (at 50.0 µM); 61% in experiment [6] (setting [7]); 96% (active) in experiment [6] (setting [8]); 89.3% (active) in experiment [6] (at 50.0 µM).

The values are drawn from PubChem BioAssay (NCI).
